# Columns and labels:
# Assay in all cases: DAPPL (digital affinity profiling via proximity ligation, sequencing); 10 mM Tris-HCl pH 7.5, 50 mM NaCl, 1 mM DTT, 4% glycerol, room temperature, 30 min; GST-TFs on glutathione beads, 16-mer random dsDNA library, 0.1% formaldehyde crosslink after washing; high values mean tight binding
# [1] = biological target: T1, FEV (Homo sapiens, UniProt Q99581 1-238); settings: protein: recombinant; tags: N-terminal GST; dsDNA, one strand shown
# T1 sequence: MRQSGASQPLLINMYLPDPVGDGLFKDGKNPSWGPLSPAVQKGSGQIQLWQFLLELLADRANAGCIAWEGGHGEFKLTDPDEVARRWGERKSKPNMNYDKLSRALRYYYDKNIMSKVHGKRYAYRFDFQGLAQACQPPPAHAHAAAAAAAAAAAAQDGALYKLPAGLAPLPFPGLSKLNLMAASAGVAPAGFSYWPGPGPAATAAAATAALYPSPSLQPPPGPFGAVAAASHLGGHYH
# Outline: (§1)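 Binding signal is given per hexamer as its read frequency for a factor divided by its frequency in the tag-only sample. GST-fused human transcription factors were expressed in yeast, captured on glutathione beads, barcoded with DNA and pooled with that sample, then incubated with 200 nmole of a 16-mer random double-stranded DNA library in Tris/NaCl/DTT/glycerol buffer for 30 min at room temperature. The pools were then washed, crosslinked, proximity-ligated, amplified by PCR and sequenced on an Illumina NextSeq500.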
# [2] = biological target: ETV5 (Homo sapiens, UniProt P41161 1-510); settings: protein: recombinant; tags: N-terminal GST; dsDNA, one strand shown
# Outline: as §1
# [3] = biological target: HSF1 (Homo sapiens, UniProt Q00613 1-529); settings: protein: recombinant; tags: N-terminal GST; chain copies: 3; dsDNA, one strand shown
# Outline: as §1
# [4] = biological target: T2, SPIC (Homo sapiens, UniProt Q8N5J4 1-248); settings: protein: recombinant; tags: N-terminal GST; dsDNA, one strand shown
# T2 sequence: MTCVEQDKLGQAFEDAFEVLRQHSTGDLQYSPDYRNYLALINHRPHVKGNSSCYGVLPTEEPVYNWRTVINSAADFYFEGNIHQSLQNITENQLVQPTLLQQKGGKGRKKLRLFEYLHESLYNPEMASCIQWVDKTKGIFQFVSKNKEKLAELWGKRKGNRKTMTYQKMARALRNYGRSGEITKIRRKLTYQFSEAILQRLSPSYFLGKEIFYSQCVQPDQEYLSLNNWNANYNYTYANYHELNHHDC
# Outline: as §1
# [5] = biological target: ELF4 (Homo sapiens, UniProt Q99607 1-663); settings: protein: recombinant; tags: N-terminal GST; dsDNA, one strand shown
# Outline: as §1
# [6] = biological target: T3, ELK4 (Homo sapiens, UniProt P28324-2 1-405); settings: protein: recombinant; tags: N-terminal GST; dsDNA, one strand shown
# T3 sequence: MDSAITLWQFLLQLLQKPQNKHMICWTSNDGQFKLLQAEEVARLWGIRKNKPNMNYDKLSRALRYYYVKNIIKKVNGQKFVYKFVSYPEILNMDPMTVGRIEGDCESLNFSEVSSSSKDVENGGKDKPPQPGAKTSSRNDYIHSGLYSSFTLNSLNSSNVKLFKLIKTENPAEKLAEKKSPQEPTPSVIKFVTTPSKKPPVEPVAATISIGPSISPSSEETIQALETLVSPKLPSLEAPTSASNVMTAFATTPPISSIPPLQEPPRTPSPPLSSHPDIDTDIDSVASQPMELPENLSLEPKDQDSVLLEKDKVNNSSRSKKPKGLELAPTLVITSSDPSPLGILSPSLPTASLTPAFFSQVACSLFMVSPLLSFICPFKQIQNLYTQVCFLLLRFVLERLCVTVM
# Outline: as §1
# [7] = biological target: T4, ETV2 (Homo sapiens, UniProt O00321 1-342); settings: protein: recombinant; tags: N-terminal GST; dsDNA, one strand shown
# T4 sequence: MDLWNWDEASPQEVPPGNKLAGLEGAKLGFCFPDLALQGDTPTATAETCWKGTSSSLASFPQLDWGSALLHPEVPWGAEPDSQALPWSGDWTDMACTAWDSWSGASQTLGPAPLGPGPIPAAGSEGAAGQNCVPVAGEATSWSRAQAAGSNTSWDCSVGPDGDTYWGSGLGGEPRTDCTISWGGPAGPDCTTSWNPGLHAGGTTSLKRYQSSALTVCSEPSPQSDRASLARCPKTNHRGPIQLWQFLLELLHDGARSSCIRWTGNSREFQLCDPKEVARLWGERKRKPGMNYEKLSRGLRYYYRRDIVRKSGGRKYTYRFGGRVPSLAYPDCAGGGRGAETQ
# Outline: as §1
# [8] = biological target: T5, ELF3 (Homo sapiens, UniProt P78545 1-371); settings: protein: recombinant; tags: N-terminal GST; dsDNA, one strand shown
# T5 sequence: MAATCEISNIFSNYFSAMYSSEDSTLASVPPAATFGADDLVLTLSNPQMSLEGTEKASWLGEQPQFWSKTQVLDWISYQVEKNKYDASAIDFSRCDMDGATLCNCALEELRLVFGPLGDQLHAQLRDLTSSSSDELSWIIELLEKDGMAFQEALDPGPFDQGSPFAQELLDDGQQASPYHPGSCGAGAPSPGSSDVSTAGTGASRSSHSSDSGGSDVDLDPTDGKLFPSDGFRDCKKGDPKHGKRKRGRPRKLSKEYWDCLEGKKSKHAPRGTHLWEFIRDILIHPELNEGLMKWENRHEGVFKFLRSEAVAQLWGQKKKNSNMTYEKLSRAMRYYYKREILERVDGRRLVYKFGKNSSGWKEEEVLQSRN
# Outline: as §1
# [9] = biological target: CRX (Homo sapiens, UniProt O43186 1-299); settings: protein: recombinant; tags: N-terminal GST; dsDNA, one strand shown
# Outline: as §1
# [10] = biological target: ETV1 (Homo sapiens, UniProt P50549 1-477); settings: protein: recombinant; tags: N-terminal GST; dsDNA, one strand shown
# Outline: as §1
# [11] = biological target: T6, ERF (Homo sapiens, UniProt P50548 1-548); settings: protein: recombinant; tags: N-terminal GST; dsDNA, one strand shown
# T6 sequence: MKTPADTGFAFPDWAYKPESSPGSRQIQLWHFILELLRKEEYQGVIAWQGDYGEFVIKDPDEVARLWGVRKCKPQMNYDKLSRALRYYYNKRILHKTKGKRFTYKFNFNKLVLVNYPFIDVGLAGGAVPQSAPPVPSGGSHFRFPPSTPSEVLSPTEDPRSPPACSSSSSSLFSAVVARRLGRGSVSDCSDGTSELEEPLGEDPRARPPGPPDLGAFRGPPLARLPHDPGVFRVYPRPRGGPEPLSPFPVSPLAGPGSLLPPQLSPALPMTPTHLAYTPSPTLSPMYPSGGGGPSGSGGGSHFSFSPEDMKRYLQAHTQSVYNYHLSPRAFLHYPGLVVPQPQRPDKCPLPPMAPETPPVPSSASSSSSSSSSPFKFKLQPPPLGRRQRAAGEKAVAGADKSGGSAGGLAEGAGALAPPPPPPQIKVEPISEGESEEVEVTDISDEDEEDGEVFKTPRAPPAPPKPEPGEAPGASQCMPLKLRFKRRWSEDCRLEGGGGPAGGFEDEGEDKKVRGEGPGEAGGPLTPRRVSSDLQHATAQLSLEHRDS
# Outline: as §1
# [12] = biological target: T7, ETV3L (Homo sapiens, UniProt Q6ZN32 1-361); settings: protein: recombinant; tags: N-terminal GST; dsDNA, one strand shown
# T7 sequence: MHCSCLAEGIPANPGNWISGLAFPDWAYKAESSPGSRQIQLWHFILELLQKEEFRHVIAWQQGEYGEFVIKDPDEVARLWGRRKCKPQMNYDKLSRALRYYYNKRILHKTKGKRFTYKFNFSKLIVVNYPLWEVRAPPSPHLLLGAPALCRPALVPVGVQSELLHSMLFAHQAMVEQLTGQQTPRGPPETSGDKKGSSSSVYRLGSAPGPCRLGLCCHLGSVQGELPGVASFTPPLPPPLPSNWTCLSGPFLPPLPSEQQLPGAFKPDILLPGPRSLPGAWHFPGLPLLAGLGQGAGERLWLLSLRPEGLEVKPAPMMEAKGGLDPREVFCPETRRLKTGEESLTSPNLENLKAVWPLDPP
# Outline: as §1
# [13] = biological target: T8, ETS2 (Homo sapiens, UniProt P15036 1-469); settings: protein: recombinant; tags: N-terminal GST; dsDNA, one strand shown
# T8 sequence: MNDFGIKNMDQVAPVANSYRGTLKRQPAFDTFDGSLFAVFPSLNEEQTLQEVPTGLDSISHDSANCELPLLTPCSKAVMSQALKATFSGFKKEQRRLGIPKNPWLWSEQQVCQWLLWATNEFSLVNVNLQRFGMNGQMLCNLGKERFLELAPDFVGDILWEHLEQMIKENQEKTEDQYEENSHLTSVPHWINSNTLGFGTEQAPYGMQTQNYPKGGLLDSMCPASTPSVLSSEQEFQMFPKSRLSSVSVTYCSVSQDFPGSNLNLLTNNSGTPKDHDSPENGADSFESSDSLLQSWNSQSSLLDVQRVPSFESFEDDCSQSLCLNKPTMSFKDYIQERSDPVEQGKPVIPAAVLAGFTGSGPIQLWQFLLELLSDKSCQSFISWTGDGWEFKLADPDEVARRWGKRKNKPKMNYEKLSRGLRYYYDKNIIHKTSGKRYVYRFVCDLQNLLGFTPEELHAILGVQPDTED
# Outline: as §1
# [14] = biological target: T9, SPDEF (Homo sapiens, UniProt O95238 1-335); settings: protein: recombinant; tags: N-terminal GST; dsDNA, one strand shown
# T9 sequence: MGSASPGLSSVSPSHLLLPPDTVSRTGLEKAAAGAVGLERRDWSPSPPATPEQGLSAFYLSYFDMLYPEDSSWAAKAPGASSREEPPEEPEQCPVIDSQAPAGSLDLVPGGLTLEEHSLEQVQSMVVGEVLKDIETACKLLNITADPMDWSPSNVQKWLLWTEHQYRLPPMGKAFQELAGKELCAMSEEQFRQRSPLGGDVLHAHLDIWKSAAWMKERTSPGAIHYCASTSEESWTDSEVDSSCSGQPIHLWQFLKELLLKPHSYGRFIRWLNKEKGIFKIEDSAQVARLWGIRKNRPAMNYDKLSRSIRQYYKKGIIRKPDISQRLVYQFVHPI
# Outline: as §1
# [15] = biological target: T10, ETV7 (Homo sapiens, UniProt Q9Y603 1-341); settings: protein: recombinant; tags: N-terminal GST; dsDNA, one strand shown
# T10 sequence: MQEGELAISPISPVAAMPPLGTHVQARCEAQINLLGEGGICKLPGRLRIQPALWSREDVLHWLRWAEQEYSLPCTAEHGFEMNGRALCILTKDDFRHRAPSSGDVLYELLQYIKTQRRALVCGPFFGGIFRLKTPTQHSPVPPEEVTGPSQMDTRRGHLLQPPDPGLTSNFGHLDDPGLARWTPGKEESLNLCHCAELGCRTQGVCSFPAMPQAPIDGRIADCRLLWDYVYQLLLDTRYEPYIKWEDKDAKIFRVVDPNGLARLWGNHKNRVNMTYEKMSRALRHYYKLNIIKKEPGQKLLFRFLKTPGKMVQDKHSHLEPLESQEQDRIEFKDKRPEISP
# Outline: as §1
# [16] = biological target: T11, ELF5 (Homo sapiens, UniProt Q9UKW6-2 1-255); settings: protein: recombinant; tags: N-terminal GST; dsDNA, one strand shown
# T11 sequence: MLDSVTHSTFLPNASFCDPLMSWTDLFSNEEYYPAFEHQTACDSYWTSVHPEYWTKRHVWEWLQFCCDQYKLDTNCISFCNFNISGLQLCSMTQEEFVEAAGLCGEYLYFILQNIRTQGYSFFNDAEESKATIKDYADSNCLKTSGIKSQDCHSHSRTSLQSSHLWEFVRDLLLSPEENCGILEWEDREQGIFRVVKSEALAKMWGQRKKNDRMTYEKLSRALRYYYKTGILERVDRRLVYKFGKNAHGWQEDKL
# Outline: as §1
# [17] = biological target: T12, ETV3 (Homo sapiens, UniProt P41162-2 1-143); settings: protein: recombinant; tags: N-terminal GST; dsDNA, one strand shown
# T12 sequence: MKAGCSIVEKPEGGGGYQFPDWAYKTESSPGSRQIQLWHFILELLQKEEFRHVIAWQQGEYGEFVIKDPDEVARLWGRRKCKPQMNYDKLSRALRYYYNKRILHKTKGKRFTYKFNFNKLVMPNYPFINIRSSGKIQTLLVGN
# Outline: as §1
# [18] = biological target: ETV6 (Homo sapiens, UniProt P41212 1-452); settings: protein: recombinant; tags: N-terminal GST; dsDNA, one strand shown
# Outline: as §1
# HSF1, sequence (Q00613 whole entry): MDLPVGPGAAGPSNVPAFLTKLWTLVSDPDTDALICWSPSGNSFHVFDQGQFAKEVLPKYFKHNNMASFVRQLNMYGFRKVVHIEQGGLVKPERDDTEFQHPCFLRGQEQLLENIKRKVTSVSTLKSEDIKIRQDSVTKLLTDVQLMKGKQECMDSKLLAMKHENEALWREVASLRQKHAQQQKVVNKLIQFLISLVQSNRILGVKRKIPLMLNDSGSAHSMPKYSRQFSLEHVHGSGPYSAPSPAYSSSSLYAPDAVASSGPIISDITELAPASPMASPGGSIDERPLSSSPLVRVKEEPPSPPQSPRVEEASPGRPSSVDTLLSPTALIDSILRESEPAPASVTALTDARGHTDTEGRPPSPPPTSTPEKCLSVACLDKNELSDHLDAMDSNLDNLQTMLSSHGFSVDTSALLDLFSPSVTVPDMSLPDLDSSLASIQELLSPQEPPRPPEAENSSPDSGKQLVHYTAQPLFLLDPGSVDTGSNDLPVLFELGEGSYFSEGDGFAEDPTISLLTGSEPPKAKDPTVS
# ETV5, sequence (P41161 whole entry): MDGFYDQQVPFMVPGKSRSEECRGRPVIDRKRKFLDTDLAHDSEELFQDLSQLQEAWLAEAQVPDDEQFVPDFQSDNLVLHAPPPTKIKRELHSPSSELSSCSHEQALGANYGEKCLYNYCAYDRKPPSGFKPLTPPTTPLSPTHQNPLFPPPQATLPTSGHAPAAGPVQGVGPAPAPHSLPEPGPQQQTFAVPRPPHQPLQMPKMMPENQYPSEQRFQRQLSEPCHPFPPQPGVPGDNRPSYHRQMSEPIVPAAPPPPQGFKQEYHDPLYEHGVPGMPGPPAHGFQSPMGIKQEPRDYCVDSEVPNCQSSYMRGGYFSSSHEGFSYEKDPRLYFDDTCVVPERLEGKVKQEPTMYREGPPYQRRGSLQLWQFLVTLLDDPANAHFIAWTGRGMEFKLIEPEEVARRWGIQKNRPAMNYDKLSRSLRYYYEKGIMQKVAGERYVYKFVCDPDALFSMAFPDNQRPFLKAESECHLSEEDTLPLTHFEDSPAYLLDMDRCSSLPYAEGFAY
# ELF4, sequence (Q99607 whole entry): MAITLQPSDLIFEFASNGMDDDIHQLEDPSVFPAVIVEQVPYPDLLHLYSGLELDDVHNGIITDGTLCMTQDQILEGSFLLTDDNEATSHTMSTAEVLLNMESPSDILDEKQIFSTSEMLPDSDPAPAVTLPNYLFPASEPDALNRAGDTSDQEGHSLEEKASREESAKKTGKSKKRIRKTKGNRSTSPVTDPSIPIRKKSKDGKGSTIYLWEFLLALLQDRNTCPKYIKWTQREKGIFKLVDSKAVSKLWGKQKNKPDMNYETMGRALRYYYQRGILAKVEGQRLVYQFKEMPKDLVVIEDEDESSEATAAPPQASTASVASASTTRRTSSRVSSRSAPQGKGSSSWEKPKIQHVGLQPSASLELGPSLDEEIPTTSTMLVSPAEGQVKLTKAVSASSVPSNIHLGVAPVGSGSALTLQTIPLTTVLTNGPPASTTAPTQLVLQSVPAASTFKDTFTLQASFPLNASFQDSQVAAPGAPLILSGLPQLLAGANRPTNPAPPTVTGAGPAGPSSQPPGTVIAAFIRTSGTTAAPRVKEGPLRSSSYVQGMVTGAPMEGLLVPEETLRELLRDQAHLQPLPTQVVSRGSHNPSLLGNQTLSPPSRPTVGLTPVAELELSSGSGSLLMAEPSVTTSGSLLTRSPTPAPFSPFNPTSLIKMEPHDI
# ETV6, sequence (P41212 whole entry): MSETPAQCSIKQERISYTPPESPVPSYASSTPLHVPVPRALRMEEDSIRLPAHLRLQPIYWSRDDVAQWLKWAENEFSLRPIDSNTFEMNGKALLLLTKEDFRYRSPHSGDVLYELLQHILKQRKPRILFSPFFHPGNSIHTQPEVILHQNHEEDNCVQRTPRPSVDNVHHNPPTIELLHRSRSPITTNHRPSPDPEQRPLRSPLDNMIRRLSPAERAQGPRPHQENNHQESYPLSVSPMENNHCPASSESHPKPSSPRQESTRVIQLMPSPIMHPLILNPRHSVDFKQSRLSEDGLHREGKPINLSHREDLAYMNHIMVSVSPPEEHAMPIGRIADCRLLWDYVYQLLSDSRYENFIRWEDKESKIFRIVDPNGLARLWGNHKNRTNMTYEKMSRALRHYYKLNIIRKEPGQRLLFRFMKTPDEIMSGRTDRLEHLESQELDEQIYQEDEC
# ETV1, sequence (P50549 whole entry): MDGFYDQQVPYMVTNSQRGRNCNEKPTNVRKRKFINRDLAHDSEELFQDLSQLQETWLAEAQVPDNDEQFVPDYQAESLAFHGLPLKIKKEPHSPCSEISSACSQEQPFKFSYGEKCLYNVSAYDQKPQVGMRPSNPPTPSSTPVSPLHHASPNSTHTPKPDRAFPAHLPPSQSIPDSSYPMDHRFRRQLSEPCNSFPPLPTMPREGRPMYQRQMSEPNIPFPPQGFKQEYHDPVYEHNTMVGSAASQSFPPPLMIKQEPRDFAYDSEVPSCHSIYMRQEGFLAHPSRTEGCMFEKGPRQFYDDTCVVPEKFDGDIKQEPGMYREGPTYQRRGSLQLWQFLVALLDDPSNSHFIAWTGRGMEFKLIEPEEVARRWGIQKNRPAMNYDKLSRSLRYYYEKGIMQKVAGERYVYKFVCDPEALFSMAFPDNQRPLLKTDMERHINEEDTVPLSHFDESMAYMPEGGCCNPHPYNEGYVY
# CRX, sequence (O43186 whole entry): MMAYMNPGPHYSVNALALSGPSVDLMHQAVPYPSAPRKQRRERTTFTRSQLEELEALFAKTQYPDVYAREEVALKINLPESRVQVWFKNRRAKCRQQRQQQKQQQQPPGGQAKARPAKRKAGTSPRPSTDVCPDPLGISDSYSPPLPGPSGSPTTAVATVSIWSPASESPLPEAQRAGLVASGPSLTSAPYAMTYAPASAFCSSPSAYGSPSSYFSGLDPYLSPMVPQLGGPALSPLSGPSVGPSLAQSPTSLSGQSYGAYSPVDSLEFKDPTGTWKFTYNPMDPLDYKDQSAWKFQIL
sequence,measurement,setting,value
ATGGAT,binding signal,[1],"1.04 fold enrichment (6-mer frequency, TF over GST control)"
same,binding signal,[2],"1.07 fold enrichment (6-mer frequency, TF over GST control)"
same,binding signal,[3],"1.26 fold enrichment (6-mer frequency, TF over GST control)"
same,binding signal,[4],"1.21 fold enrichment (6-mer frequency, TF over GST control)"
same,binding signal,[5],"1.11 fold enrichment (6-mer frequency, TF over GST control)"
same,binding signal,[6],"1.14 fold enrichment (6-mer frequency, TF over GST control)"
same,binding signal,[7],"1.06 fold enrichment (6-mer frequency, TF over GST control)"
same,binding signal,[8],"1.09 fold enrichment (6-mer frequency, TF over GST control)"
same,binding signal,[9],"1.6 fold enrichment (6-mer frequency, TF over GST control)"
same,binding signal,[10],"1.06 fold enrichment (6-mer frequency, TF over GST control)"
same,binding signal,[11],"1.09 fold enrichment (6-mer frequency, TF over GST control)"
same,binding signal,[12],"1.16 fold enrichment (6-mer frequency, TF over GST control)"
same,binding signal,[13],"1.09 fold enrichment (6-mer frequency, TF over GST control)"
same,binding signal,[14],"1.01 fold enrichment (6-mer frequency, TF over GST control)"
same,binding signal,[15],"1.16 fold enrichment (6-mer frequency, TF over GST control)"
same,binding signal,[16],"1.06 fold enrichment (6-mer frequency, TF over GST control)"
same,binding signal,[17],"1.11 fold enrichment (6-mer frequency, TF over GST control)"
same,binding signal,[18],"1.09 fold enrichment (6-mer frequency, TF over GST control)"

# Source: PMC7862700, “An all-to-all approach to the identification of sequence-specific readers for epigenetic DNA modifications on cytosine”
